The results in this text go back to the supplement of paper PMC10849652.

Assay in all cases: log2 fold change, soluble protein after heating vs DMSO (PISA); higher = thermal stabilisation; K562 lysate, 10 uM; active = over 0.2 and 3.5 SD of the protein, either way, in both replicates (recomputed)
Compound in assay [1]: C1=CC=C(C=C1)[C@H](COC2=CC3=C(C=C2)NC(=O)N3)NC(=O)C4=CC=CN(C4=O)CC5=CC(=C(C=C5)F)F
An outline of the steps:
(§1)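 To prepare the extract, K562 pellets were dounce-homogenised in PBS pH 7.4 with 1 mM MgCl2, giving crude material at 1 mg/mL protein. This was treated with 10 μM compound for 30 min, then heated in aliquots for 3 min over 48°C-58°C before pooling and addition of NP-40 to 0.5% at 4°C. Centrifugation at 21,000xg for 90 min left soluble protein in the supernatant, which TMTpro 16plex LC-MS/MS quantified with equalised channel sums. Results are log-two fold changes in thermal stability compared with solvent controls, from duplicates.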

Compound in assay [2]: CC1=C(SC2=C1C(=N[C@H](C3=NN=C(N32)C)CC(=O)N)C4=CC=C(C=C4)Cl)C
An outline of the steps: as §1

Compound in assay [3]: CC1=C2C(=CC=C1)N=C(N(C2=O)C3=CC=CC=C3C)CN4C=NC5=C(N=CN=C54)N
An outline of the steps:
as §1

Compound in assay [4]: Cc1sc2c(c1C)C(c1ccc(Cl)cc1)=N[C@@H](CC(=O)OC(C)(C)C)c1nnc(C)n1-2
An outline of the steps: as §1

Compound in assay [5]: c1ccc([C@@H]2C[C@H]2NC2CCNCC2)cc1
An outline of the steps:
as §1

Targets with a hit are over-represented here; the source holds about 8,800 in all. About 0.5% of all pairs of compound and target were hits. Values without a mark were called inactive.

Chain of UniProt Q92974 (Q92974 whole entry, looked up): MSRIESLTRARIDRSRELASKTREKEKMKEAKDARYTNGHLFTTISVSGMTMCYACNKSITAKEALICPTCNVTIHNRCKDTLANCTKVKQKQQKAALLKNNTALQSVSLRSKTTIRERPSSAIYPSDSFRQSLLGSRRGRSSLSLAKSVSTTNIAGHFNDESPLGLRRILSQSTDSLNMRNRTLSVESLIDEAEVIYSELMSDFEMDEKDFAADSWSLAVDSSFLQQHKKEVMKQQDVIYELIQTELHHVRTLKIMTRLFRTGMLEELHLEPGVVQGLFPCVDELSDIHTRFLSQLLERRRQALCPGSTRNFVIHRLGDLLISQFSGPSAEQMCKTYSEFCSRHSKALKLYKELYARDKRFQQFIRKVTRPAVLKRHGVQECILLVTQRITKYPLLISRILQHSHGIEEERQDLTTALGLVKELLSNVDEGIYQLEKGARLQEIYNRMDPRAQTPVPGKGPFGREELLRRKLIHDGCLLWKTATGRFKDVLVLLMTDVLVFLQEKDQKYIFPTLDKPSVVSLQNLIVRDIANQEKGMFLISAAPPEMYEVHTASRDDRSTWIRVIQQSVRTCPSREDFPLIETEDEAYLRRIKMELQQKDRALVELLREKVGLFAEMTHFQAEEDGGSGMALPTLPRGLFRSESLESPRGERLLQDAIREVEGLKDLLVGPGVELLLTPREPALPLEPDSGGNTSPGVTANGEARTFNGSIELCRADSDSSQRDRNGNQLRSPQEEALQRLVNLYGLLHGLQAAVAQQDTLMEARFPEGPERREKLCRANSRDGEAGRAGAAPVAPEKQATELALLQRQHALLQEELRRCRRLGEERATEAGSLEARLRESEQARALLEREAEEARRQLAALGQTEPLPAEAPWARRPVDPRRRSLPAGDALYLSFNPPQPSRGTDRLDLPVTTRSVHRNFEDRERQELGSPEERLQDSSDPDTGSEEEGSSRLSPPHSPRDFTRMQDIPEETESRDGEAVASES
Chain of UniProt Q01432 (Q01432 whole entry, looked up): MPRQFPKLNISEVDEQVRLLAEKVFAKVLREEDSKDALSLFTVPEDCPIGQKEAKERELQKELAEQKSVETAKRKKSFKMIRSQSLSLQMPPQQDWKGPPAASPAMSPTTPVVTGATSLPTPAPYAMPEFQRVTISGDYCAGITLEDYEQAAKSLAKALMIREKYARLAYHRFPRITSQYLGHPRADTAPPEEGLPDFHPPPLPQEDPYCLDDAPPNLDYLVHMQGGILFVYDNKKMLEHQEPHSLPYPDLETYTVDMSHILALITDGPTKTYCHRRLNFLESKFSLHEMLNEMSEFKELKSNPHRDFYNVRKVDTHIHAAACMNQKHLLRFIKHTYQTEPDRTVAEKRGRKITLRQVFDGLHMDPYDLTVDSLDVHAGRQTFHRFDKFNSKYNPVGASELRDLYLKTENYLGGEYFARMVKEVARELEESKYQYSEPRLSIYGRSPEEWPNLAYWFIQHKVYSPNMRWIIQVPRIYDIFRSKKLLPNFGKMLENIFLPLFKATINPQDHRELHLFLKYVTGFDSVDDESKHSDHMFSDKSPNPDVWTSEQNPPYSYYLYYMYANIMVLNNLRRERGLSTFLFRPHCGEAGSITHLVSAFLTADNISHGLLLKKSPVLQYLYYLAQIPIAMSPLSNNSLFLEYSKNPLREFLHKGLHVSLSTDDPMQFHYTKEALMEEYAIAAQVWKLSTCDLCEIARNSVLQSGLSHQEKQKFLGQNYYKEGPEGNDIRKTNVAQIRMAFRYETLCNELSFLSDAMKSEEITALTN
Chain of UniProt Q9NP73 (Q9NP73 whole entry, looked up): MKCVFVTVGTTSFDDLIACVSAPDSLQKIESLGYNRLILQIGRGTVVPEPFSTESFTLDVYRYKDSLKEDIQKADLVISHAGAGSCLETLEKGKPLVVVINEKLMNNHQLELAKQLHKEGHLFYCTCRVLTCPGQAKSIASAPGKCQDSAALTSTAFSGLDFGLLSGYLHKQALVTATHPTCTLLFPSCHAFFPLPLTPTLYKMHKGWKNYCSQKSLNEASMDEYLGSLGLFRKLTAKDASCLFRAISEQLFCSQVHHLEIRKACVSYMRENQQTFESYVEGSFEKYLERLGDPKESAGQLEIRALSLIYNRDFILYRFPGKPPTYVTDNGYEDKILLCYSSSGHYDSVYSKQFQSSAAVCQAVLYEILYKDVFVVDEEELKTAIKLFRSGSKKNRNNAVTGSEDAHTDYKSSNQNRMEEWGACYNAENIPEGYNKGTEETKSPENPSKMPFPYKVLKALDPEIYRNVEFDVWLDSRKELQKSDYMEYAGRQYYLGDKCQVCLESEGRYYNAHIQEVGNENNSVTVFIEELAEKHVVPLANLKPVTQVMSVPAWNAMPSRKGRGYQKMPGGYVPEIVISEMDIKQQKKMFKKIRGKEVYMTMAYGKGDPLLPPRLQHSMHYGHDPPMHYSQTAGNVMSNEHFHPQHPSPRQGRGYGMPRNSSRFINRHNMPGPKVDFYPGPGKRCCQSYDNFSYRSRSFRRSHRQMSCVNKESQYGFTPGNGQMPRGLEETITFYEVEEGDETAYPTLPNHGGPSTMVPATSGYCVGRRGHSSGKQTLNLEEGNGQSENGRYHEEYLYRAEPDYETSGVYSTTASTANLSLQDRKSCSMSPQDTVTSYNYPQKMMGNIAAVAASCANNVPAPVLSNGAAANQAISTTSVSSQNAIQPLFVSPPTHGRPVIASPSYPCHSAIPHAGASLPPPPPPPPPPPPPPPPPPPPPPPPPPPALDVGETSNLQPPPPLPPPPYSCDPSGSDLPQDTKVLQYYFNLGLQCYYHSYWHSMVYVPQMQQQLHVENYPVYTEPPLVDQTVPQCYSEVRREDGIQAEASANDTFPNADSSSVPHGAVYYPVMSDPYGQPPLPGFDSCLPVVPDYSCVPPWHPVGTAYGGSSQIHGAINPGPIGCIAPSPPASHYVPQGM
Chain of UniProt Q9Y4X0 (Q9Y4X0 whole entry, looked up): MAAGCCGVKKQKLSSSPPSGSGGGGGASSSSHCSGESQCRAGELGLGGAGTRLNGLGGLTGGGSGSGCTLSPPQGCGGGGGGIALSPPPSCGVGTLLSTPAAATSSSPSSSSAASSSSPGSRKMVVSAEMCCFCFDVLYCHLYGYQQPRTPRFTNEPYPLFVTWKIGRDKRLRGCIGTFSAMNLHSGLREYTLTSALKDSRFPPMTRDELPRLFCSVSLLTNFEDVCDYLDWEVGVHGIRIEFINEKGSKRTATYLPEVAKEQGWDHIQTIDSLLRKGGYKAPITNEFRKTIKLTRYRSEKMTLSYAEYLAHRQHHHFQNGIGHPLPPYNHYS
Chain of UniProt P09110 (P09110 whole entry, looked up): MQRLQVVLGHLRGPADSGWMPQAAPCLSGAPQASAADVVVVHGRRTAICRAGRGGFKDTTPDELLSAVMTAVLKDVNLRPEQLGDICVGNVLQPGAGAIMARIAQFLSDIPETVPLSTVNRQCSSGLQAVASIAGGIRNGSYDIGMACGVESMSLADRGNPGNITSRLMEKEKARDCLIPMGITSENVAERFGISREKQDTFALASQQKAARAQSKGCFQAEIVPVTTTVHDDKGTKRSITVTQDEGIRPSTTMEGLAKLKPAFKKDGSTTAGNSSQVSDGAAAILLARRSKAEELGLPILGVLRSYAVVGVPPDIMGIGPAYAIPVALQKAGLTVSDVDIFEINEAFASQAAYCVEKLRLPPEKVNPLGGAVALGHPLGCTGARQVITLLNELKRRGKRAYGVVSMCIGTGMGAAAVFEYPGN
Chain of UniProt Q96NW4 (Q96NW4 whole entry, looked up): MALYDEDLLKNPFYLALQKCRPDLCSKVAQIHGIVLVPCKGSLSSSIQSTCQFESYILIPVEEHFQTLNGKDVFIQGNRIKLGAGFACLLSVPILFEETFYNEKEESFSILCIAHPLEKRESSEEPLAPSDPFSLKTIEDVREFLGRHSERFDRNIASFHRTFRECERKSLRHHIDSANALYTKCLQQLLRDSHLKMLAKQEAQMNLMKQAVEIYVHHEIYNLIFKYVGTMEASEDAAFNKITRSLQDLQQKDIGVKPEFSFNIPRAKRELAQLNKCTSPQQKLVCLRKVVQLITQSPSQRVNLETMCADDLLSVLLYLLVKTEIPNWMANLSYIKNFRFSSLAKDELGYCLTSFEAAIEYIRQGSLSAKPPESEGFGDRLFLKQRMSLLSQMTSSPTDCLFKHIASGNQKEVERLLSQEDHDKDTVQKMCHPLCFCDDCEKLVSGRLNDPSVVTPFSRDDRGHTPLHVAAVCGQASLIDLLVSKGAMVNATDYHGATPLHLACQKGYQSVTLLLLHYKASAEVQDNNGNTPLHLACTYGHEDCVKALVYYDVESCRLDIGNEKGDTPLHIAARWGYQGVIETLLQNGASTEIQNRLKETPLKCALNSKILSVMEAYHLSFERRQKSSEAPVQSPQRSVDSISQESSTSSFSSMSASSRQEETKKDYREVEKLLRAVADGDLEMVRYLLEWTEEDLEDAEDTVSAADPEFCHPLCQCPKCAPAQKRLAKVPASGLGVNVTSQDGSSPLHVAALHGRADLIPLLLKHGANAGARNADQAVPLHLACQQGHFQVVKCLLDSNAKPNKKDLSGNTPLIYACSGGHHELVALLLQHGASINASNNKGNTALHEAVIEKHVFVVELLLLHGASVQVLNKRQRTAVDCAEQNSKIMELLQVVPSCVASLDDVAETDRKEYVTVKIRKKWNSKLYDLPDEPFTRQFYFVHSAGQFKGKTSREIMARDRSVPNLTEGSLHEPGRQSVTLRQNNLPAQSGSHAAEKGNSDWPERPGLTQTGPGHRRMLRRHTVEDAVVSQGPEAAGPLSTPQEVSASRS
Chain of UniProt P07311 (P07311 whole entry, looked up): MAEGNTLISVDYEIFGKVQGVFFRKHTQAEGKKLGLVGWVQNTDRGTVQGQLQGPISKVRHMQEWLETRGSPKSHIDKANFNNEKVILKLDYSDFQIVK
Chain of UniProt P40616 (P40616 whole entry, looked up): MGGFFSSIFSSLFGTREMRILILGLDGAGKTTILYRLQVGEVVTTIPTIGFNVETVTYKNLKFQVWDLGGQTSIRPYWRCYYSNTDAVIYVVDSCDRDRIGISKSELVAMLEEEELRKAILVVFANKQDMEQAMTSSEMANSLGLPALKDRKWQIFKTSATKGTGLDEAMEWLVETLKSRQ

With ARHGEF1 (UniProt M0QZR4), the log2 fold change in assay [1] is -0.046; in assay [2], 0.006; in assay [3], -0.017; in assay [4] it was -0.017; in assay [5], 0.004.
For ALG13 (UniProt Q9NP73), the log2 fold change in assay [1] is -0.015; in assay [2] it was -0.018; in assay [3] it was 0.09; in assay [4] it was 0.037; in assay [5], -0.087.
In the case of AMMECR1 (UniProt Q9Y4X0), the log2 fold change in assay [1] is -0.014; in assay [2] it was 0.019; in assay [3], 0.064; in assay [4], -0.007; in assay [5], 0.036.
Take AP4B1 (UniProt Q9Y6B7): the log2 fold change is 0.02 in assay [1]; 0.063 in assay [2]; -0.025 in assay [3]; 0.093 in assay [4]; 0.03 in assay [5].
For ABHD16A (UniProt O95870), the log2 fold change in assay [1] is -0.011; in assay [2], 0.008; in assay [3], 0.07; in assay [4] it was 0.059; in assay [5], 0.028.
For the target ACADM isoform 2 (UniProt P11310), the log2 fold change was -0.071 in assay [1]; -0.035 in assay [2]; 0.043 in assay [3]; 0.017 in assay [4]; 0.013 in assay [5].
ACIN1 isoform 5 (UniProt Q9UKV3): the log2 fold change in assay [1] is -0.002; in assay [2] it was 0.019; in assay [3], 0.013; in assay [4], -0.01; in assay [5], 0.012.
As to ALDH1L2 (UniProt Q3SY69), the log2 fold change in assay [1] is 0.015; in assay [2], 0.041; in assay [3] it was 0.052; in assay [4], -0.009; in assay [5], -0.023.
As to ARL1 (UniProt P40616), the log2 fold change in assay [1] was 0.094; in assay [2], 0.023; in assay [3], 0.051; in assay [4], -0.026; in assay [5] it was 0.026.
On to ARMCX3 (UniProt Q9UH62), for which the log2 fold change in assay [1] was 0.015; in assay [2], 0.009; in assay [3] it was 0.029; in assay [4], -0.074; in assay [5], 0.053.
Consider AIMP2 (UniProt Q13155), for which the log2 fold change is -0.028 in assay [1]; 0.021 in assay [2]; 0.013 in assay [3]; 0.036 in assay [4]; 0.041 in assay [5].
Regarding AKT1 (UniProt P31749), the log2 fold change in assay [1] was 0.011; in assay [2], -0.028; in assay [3], -0.028; in assay [4], -0.009; in assay [5] it was 0.013.
Take ASNS (UniProt P08243): the log2 fold change is 0.006 in assay [1]; 0.021 in assay [2]; 0.027 in assay [3]; 0.057 in assay [4]; 0.033 in assay [5].
Regarding ACYP1 (UniProt P07311), the log2 fold change is 0.019 in assay [1]; -0.026 in assay [2]; -0.036 in assay [3]; 0.022 in assay [4]; 0.052 in assay [5].
On to AMPD3 isoform 4 (UniProt Q01432), for which the log2 fold change in assay [1] was 0.02; in assay [2], -0.021; in assay [3], -0.012; in assay [4], 0.018; in assay [5] it was 0.093.
Take APOB (UniProt P04114): the log2 fold change was -0.009 in assay [1]; 0.039 in assay [2]; 0.023 in assay [3]; -0.168 in assay [4]; -0.109 in assay [5].
As for AKAP11 (UniProt Q9UKA4), the log2 fold change in assay [1] was 0.025; in assay [2] it was -0.008; in assay [3], 0.059; in assay [4], -0.041; in assay [5], -0.012.
Turning to ANKRD27 (UniProt Q96NW4), the log2 fold change in assay [1] was -0.025; in assay [2] it was 0.022; in assay [3] it was -0.011; in assay [4], 0.042; in assay [5], -0.002.
As to ACAT1 (UniProt P24752), the log2 fold change in assay [1] is -0.007; in assay [2], 0.029; in assay [3], -0.016; in assay [4] it was 0.031; in assay [5] it was 0.024.
With ANXA11 (UniProt P50995), the log2 fold change in assay [1] was 0.23 (active); in assay [2] it was 0.028; in assay [3], 0.015; in assay [4] it was 0.015; in assay [5], 0.002.
Consider AARS2 (UniProt Q5JTZ9), for which the log2 fold change in assay [1] was 0.014; in assay [2] it was -0.076; in assay [3], 0.026; in assay [4], 0.041; in assay [5], 0.045.
As for ANXA2 isoform 2 (UniProt P07355), the log2 fold change in assay [1] is 0; in assay [2], -0.005; in assay [3], -0.019; in assay [4] it was 0.024; in assay [5], 0.02.
For the target ACAA1 (UniProt P09110), the log2 fold change in assay [1] is -0.004; in assay [2], 0.007; in assay [3], -0.005; in assay [4], 0.046; in assay [5], -0.003.
Consider ARHGEF2 (UniProt Q92974), for which the log2 fold change in assay [1] was 0.023; in assay [2] it was -0.007; in assay [3], 0.034; in assay [4] it was 0.008; in assay [5], 0.05.
